High-throughput results deposited in PubChem by several laboratories.
The list is not random: actives were taken first. Their share in the collection is about 4.3%.
rCAG binder: binders of r(CAG) RNA repeats, primary screen, biochemical, fluorescence. actives 1.3% (n = 370,000). r(CAG) RNA repeat, TO-PRO-1 dye displacement fluorescence. inhibition, % at 3 µM;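 active = inhibition above the plate cutoff, the mean of all test compounds on that plate plus 3 SD, cut at about 35% in these data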;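 also: 0% = DMSO alone and 100% = 100 µM mitoxantrone as full dye displacement; higher means more dye released from RNA so lower well fluorescence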
NR3A LBD binder: binders of NR3A ligand-binding domain, primary screen, biophysical, differential scanning fluorimetry, uHTS. NR3A LBD differential scanning fluorimetry, Tm shift; 0% = protein alone, 100% = glycine-bound protein. Tm shift relative to glycine control, % at 25 µM. Glutamate receptor ionotropic, NMDA 3A (GRIN3A) ligand-binding domain. actives 2.5% (n = 340,000);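 active = melting temperature shift of at least 10% of the positive control shift, at one fixed dose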
FAS TE block: FAS thioesterase domain inhibitors, primary screen, biochemical, fluorescence intensity, uHTS; inhibition, % at 15 µM; actives 0.67% (n = 360,000); recombinant FAS-TE, OMFH fluorogenic substrate, fluorescence endpoint; Fatty acid synthase (Homo sapiens), P49327;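 active = compounds whose normalised, plate-corrected inhibition of enzyme fluorescence in the single-dose primary screen is 50% or more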;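 also: 0% = DMSO with enzyme and 100% = substrate without enzyme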
Target sequence (P49327 whole entry, looked up, the tested form may be a part): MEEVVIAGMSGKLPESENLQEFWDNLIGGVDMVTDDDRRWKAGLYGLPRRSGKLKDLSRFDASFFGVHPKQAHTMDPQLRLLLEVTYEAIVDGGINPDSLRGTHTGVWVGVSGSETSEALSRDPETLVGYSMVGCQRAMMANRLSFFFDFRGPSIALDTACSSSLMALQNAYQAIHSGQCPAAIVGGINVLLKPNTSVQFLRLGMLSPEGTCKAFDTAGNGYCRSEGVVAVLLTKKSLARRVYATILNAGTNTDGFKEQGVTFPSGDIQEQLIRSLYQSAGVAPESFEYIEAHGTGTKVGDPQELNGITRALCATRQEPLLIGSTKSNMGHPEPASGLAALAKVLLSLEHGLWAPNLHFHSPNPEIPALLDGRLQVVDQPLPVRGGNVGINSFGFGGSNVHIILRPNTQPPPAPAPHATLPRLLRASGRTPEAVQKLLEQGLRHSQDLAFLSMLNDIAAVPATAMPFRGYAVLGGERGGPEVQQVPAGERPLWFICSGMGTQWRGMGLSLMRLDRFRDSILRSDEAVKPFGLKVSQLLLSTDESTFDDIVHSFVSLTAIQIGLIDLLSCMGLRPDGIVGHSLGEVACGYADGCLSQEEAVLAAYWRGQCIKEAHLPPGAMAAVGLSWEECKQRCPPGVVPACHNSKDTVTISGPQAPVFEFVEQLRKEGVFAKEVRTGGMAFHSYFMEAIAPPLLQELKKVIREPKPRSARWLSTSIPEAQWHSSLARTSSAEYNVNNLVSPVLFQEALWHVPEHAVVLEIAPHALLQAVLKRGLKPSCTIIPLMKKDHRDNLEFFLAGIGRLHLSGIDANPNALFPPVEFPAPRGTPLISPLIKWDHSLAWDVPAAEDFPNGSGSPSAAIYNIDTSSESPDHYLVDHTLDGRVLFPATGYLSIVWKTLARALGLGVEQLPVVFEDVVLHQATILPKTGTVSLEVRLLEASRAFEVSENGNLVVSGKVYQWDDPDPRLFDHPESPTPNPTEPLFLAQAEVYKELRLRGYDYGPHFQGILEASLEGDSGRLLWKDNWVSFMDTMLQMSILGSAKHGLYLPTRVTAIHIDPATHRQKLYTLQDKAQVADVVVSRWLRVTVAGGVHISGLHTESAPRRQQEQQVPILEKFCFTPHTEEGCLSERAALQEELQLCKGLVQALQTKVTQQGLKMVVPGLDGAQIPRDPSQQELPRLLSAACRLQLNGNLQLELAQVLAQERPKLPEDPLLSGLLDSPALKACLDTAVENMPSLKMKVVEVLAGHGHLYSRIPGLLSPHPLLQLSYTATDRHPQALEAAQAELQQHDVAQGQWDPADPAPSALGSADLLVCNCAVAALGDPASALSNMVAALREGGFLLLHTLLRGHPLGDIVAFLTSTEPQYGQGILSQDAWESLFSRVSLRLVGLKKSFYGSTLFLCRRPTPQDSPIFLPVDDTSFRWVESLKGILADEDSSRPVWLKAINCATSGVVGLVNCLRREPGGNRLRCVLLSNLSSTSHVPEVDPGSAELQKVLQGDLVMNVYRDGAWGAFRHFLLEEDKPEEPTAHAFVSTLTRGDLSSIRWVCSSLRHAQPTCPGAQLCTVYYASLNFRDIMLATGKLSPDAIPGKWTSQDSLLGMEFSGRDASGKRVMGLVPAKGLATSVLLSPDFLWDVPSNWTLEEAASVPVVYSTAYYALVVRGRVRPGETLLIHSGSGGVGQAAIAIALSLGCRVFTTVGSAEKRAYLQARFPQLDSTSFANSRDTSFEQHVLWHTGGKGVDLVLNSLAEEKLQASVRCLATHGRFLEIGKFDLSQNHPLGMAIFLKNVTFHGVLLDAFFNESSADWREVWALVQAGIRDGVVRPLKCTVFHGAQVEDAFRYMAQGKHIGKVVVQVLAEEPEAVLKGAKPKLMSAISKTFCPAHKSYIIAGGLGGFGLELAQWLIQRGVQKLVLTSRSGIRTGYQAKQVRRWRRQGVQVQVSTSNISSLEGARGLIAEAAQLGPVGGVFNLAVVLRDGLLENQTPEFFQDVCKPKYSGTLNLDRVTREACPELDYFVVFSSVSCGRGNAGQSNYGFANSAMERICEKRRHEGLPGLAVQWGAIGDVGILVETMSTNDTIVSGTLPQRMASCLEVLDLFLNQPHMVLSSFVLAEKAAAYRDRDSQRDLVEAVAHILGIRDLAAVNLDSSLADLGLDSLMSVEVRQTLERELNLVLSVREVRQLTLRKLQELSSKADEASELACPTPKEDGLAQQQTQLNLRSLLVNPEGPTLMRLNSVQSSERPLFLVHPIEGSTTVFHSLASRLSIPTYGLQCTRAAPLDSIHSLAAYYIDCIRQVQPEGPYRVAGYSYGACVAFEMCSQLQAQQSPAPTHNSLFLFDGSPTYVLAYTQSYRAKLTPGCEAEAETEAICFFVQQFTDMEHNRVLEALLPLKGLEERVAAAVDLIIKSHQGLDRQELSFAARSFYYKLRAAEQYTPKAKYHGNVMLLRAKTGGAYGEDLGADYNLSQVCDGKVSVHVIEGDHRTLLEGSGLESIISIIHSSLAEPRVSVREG
NadD inh: inhibitors of S. aureus NadD, primary screen, biochemical, colorimetric, uHTS. Nicotinate-nucleotide adenylyltransferase NadD (Staphylococcus aureus N315). inhibition, % at 20 µM. purified NadD enzyme, colorimetric absorbance read-out. actives 0.78% (n = 360,000); in the data active = inhibition above about 26%
FAS-TE conf: FAS thioesterase domain inhibitors, confirmation, biochemical, fluorescence intensity, single concentration; shares compounds with FAS TE block; recombinant FAS-TE, OMFH fluorogenic substrate; inhibition, % at 15 µM; actives 45% (n = 2,300); AID 624325, 2012;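 active = compounds inhibiting the enzyme by at least 50% at 15 µM in any one of the replicates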;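 also: 0% = enzyme with DMSO only and 100% = wells lacking enzyme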
An asterisk follows results filed as active; · = no result shown.

SMILES | rCAG binder | NR3A LBD binder | FAS TE block | NadD inh | FAS-TE conf
Cc1c(C)c2cc(Cl)c(O)c(CN(C)C)c2oc1=O | -1 | 1 | -7 | 1 | ·
CCn1c(Cl)c(C=O)s/c1=N\S(=O)(=O)c1ccccc1 | 0 | 0 | 76* | -2 | 33
O=C1N=c2ccc([N+](=O)[O-])cc2=C1c1sc(=O)[nH]c1O | 5 | -1 | 56* | 13 | 66*
O=C(Cn1nc(-c2ccco2)ccc1=O)Nc1ccc(Cl)c(Cl)c1 | 23 | -2 | 59* | 0 | 36*
Cc1nn(-c2ccccc2)c2c1C(c1ccc([N+](=O)[O-])cc1)N1C(=N2)C(=O)Nc2ccccc21 (stereo unspecified) | 15 | -1 | 79* | 11 | 1
O=C(Cn1c(=O)c2sccc2n(Cc2ccc([N+](=O)[O-])cc2)c1=O)NCCc1ccccc1 | 1 | -5 | 75* | -4 | 76*
Cn1c(=O)n(C)c2cc([N+](=O)[O-])c(N3CCN(S(=O)(=O)c4ccc(C(C)(C)C)cc4)CC3)cc21 | 1 | 0 | 73* | 2 | 20
C[C@@H]1COc2cc(N3CCCC3)ccc2S(=O)(=O)N1C | 3 | · | · | · | ·
COc1cc2c(C)nc3onc(-c4ccccc4)c3c2cc1OC | 7 | -3 | 70* | -12 | 45*
O=[N+]([O-])c1cc(-c2nnc(Nc3ccccc3)c3ccccc23)ccc1N1CCOCC1 | 3 | -4 | 63* | 13 | 15
O=C(NCc1cn(-c2ccccc2)nc1-c1ccccc1)c1cccc([N+](=O)[O-])c1 | 15 | 2 | 51* | -8 | 31
O=C(/C=C/c1cccc([N+](=O)[O-])c1)NCCc1ccc(F)cc1 | 0 | 1 | 52* | 0 | 51*
O=S1(=O)CCOCC(CO)N1Cc1cccc(Br)c1 (stereo unspecified) | 2 | · | · | · | ·
Cn1c(/C=C/N(Cc2ccccc2)c2ccccc2)c([N+](=O)[O-])c(=O)n(C)c1=O | 14 | -1 | 57* | -1 | 47*
CNC(=S)NNC(=O)COc1ccccc1C | 2 | -4 | -7 | -1 | ·
Cc1ccc2c(=O)n3c(nc2c1)C(Cc1ccccc1)NC(=O)c1cc2ccccc2cc1-3 (stereo unspecified) | 12 | · | 76* | 26 | 36
CC(C)C[C@H]1COc2cc(F)ccc2S(=O)(=O)N1C | 2 | · | · | · | ·
COc1cccc(-c2cc(CNC(=O)[C@H]3O[C@@H](n4cnc(C(N)=O)n4)[C@H](O)[C@@H]3O)no2)c1 | 3 | · | · | · | ·
CCCOC(=O)CSc1nc(N2CCOCC2)c2c(c1C#N)CC(C)(C)OC2 | -7 | 1 | 1 | -4 | ·
Cc1cccn2c(=O)c3cc(C#N)c(=NC(=O)c4cccs4)n(CCCOC(C)C)c3nc12 | -5 | -3 | 52* | 18 | 22
COc1ccc(-c2csc(N3C(=O)C4C5c6ccccc6C(c6ccccc65)[C@@H]4C3=O)n2)cc1 (stereo partly specified) | 1 | -2 | 59* | 7 | 13
COC(=O)[C@@]1(Cc2ccc(OC)cc2)[C@H]2c3cc(C(=O)N4CCCC4)n(Cc4ccsc4Br)c3C[C@H]2CN1C(=O)c1ccccc1 | 12 | · | 51* | 20 | 23
O=C1/C(=C/c2ccccc2O)SC(=S)N1Cc1cccnc1 | 7 | -1 | -7 | 6 | ·
O=C(CCc1ccccc1)N[C@H]1[C@H](OC(=O)c2cccnc2)CCC[C@@]12C(=O)N(Cc1ccccc1)c1ccccc12 | 6 | · | · | · | ·
